Assay results published in ChEMBL document CHEMBL3988442, “University of Dundee, Small-Polar-MMV Screening Library” (2021).
The whole screen tested about 69,000 compounds, of which about 1,000 (1.4%) showed an effect of 50% or more. This is one part of a sample in which strong results are shown more often than they occur.

Tested on: Leishmania donovani
Assay: Leishmania intramacrophage assay
Assay type: functional, organism-based
Design: scale not given: in the data most compounds retested in dose-response had high values

SMILES: Cc1cnn(CCC(=O)N2CCCC(c3cc(C(N)=O)[nH]n3)C2)c1 (stereo not given)
- Percent Effect (30 µM, 30.03 µM): 2.466%

SMILES: COc1ccccc1CC(=O)N1CCC(OCc2cccnc2)CC1
- Percent Effect (30.3 µM, […]): 5.945%

SMILES: Cc1ccccc1SC1CCN(C(=O)[C@@H]2C[C@@H](N)CN2)CC1
- Percent Effect (30.3 µM, […]): 56.56%

SMILES: Cc1ccccc1SC1CCN(C(=O)[C@H]2[C@@H]3CNC[C@@H]32)CC1
- Percent Effect (30.3 µM, […]): 68.53%

SMILES: Cc1ccccc1SC1CCN(C(=O)C2CNCC(=O)N2)CC1 (stereo not given)
- Percent Effect (30.3 µM, […]): 24.39%

SMILES: CN1C[C@@H](N)C[C@H]1C(=O)N1CCC(Cc2ccc(F)cc2)CC1
- Percent Effect (30.3 µM, […]): 8.715%

SMILES: Cc1ccccc1SC1CCN(C(=O)C2CNC(=O)N2)CC1 (stereo not given)
- Percent Effect (30.3 µM, […]): -12.93%

SMILES: Cc1ccccc1SC1CCN(C(=O)CCCS(N)(=O)=O)CC1
- Percent Effect (30.3 µM, […]): 28.86%

SMILES: Cc1nc[nH]c1C(=O)N1CC[C@@H](NC(=O)c2ccccn2)[C@H](O)C1
- Percent Effect (30.3 µM, […]): 11.08%

SMILES: COCC1CC2(CCN(Cc3nccn3C)CC2)CN1c1ncccn1.O=C(O)C(F)(F)F (stereo not given)
- Percent Effect (30.3 µM, […]): 11.88%

SMILES: CC(=O)c1c(C)nn(CC(=O)N2CCCC2c2ccc(C(N)=O)s2)c1C (stereo not given)
- Percent Effect (30.3 µM, […]): 42.8%

SMILES: Cc1n[nH]c2ncc(CNC3CCCN(c4ncccn4)C3)cc12.Cl (stereo not given)
- Percent Effect (30.3 µM, […]): 15.17%

SMILES: Cc1cnc(N2CCn3c(CN4CCOCC4)nnc3C2)nc1.O=C(O)C(F)(F)F
- Percent Effect (30.3 µM, […]): 30.81%

SMILES: COC(=O)CNC(=O)Cn1ccc2ccc(F)cc21
- Percent Effect (30.3 µM, […]): 14.64%

SMILES: Cc1cc(Cl)cc(C)c1CNC1CCN(CC(=O)N(C)C)CC1
- Percent Effect (30.3 µM, […]): 66.45%

SMILES: Cc1nc(-c2c(C)noc2C)cc(C2CCN(CC(=O)N(C)C)CC2)n1
- Percent Effect (30.3 µM, […]): 31.09%

SMILES: CC(NC1CCN(CC(=O)N(C)C)CC1)c1cnn(C(C)C)c1 (stereo not given)
- Percent Effect (30.3 µM, […]): -44.29%

SMILES: CC(C)Oc1cc(N2CCC(C(N)=O)CC2)nc(N)n1
- Percent Effect (30.3 µM, […]): 14.18%

SMILES: COc1ccc(C2CCCN2C(=O)c2cc3c([nH]c2=O)CCC3)cc1 (stereo not given)
- Percent Effect (30 µM, 30.03 µM): 22.34%

SMILES: O=C1CC2(CCSC2)C(=O)N1Cc1coc(-c2ccccc2)n1 (stereo not given)
- Percent Effect (30.3 µM, […]): 4.889%

SMILES: CNC(=O)N1CCCCC1CCNS(C)(=O)=O (stereo not given)
- Percent Effect (30.3 µM, […]): 6.391%

SMILES: Cc1nn(C)c(N(C)C)c1CNCc1ccccc1Cn1cncn1
- Percent Effect (30 µM, 30.03 µM): 20.9%

SMILES: Cc1cc(F)c(C(C(=O)O)N2CCN(Cc3ccccn3)CC2)cc1Cl (stereo not given)
- Percent Effect (30.3 µM, […]): 5.04%

SMILES: O=C(O)C(c1ccc(Cl)c(F)c1)N1CCN(Cc2ccccn2)CC1 (stereo not given)
- Percent Effect (30.3 µM, […]): 61.2%

SMILES: Cc1ccc(C(C(=O)O)N2CCCN(Cc3ccccn3)CC2)c(F)c1 (stereo not given)
- Percent Effect (30.3 µM, […]): 23.66%

SMILES: COCCC(=O)N1CCCC1c1nccc(C)n1 (stereo not given)
- Percent Effect (30.3 µM, […]): 11.84%

SMILES: Fc1cc(F)cc(CN2CCC(c3cc4ncccc4cn3)CC2)c1
- Percent Effect (30.3 µM, […]): 29.54%

SMILES: Cl.Fc1cccc(CN2CCC(c3cc4ncccc4cn3)CC2)c1F
- Percent Effect (30.3 µM, […]): 51.12%

SMILES: Cl.Fc1ccc(F)c(CN2CCC(c3cc4ncccc4cn3)CC2)c1
- Percent Effect (30.3 µM, […]): 33.05%

SMILES: Cn1nnnc1SCC(=O)N1CCN(C(=O)C2CC2c2cccs2)CC1 (stereo not given)
- Percent Effect (30.3 µM, […]): -0.756%

SMILES: Cc1cnn(CCNCC(O)c2ccc3c(c2)OCCO3)c1 (stereo not given)
- Percent Effect (30.3 µM, […]): -28.04%

SMILES: CN1CCN([C@@H]2CCN(CC3=Cc4cc(Cl)ccc4OC3)C[C@H]2O)CC1
- Percent Effect (30.3 µM, […]): 96.13%

SMILES: O[C@@H]1CN(CC2=Cc3cc(Cl)ccc3OC2)CC[C@H]1N1CCCCCC1
- Percent Effect (30.3 µM, […]): 44.96%

SMILES: CN1CCN([C@@H]2CCN(Cc3ccc4cc(F)ccc4n3)C[C@H]2O)CC1
- Percent Effect (30.3 µM, […]): 33.38%

SMILES: CNc1ncccc1C(=O)N1CCCC2(C1)C(=O)N(C)c1ccccc12 (stereo not given)
- Percent Effect (30.3 µM, […]): 63.07%

SMILES: CN1C(=O)C2(CCCN(C(=O)c3cccnc3O)C2)c2ccccc21 (stereo not given)
- Percent Effect (30.3 µM, […]): 4.492%

SMILES: Cc1c(O)cccc1C(=O)N1CCCC2(C1)C(=O)N(C)c1ccccc12 (stereo not given)
- Percent Effect (30.3 µM, […]): 10.13%

SMILES: O=C(NCC1(O)CCOc2ccccc21)Nc1ccccc1 (stereo not given)
- Percent Effect (30.3 µM, […]): 35.58%

SMILES: CN(CCO)C[C@@H]1CN(C(=O)c2cccc(OC(F)F)c2)C[C@@H]1CO
- Percent Effect (30.3 µM, […]): 59.47%

SMILES: COCCN(C)C[C@@H]1CN(C(=O)c2cccc(C#N)c2)C[C@@H]1CO
- Percent Effect (30.3 µM, […]): -5.773%

SMILES: COCCN(C)C[C@@H]1CN(C(=O)c2cccc(Cl)c2)C[C@@H]1CO
- Percent Effect (30.3 µM, […]): -8.073%

SMILES: COc1ccc(C(=O)N2CCCC2c2cnn(C)c2)cn1 (stereo not given)
- Percent Effect (30 µM): 3.221%

SMILES: CN(Cc1ccco1)Cc1ccccc1CNC(=O)c1cnccn1
- Percent Effect (30.3 µM, […]): 16.56%

SMILES: CC(C)N(CCO)C(=O)c1cc(COc2ccc3c(c2)CCCC3)on1
- Percent Effect (30.3 µM, […]): 15.58%

SMILES: O=C(NCCc1cccnc1)C1CCCN(Cc2ccco2)C1 (stereo not given)
- Percent Effect (30.3 µM, […]): -19.49%

SMILES: Cc1cnccc1NCCNC(=O)C1CCCN(Cc2ccco2)C1 (stereo not given)
- Percent Effect (30.3 µM, […]): 54.03%

SMILES: O=C(NCCCc1ccncc1)C1CCCN(Cc2ccco2)C1 (stereo not given)
- Percent Effect (30 µM, 30.03 µM): 28.63%

SMILES: CCN(C)c1ncnc2c1CCN(C(=O)c1cnccn1)CC2.O=C(O)C(F)(F)F
- Percent Effect (30.3 µM, […]): 16.93%

SMILES: Cc1ncoc1C(=O)N1C[C@H]2CCC[C@@]2(COCC2CCOCC2)C1
- Percent Effect (30 µM, 30.03 µM): 24.66%

SMILES: CN1C(=O)CCCC12CCCN(C(=O)c1cccc(C(F)(F)F)c1)C2 (stereo not given)
- Percent Effect (30.3 µM, […]): 25.18%

SMILES: CN(C)CCNCCC(c1ccccc1)C1CCOC(C)(C)C1.O=C(O)C(=O)O (stereo not given)
- Percent Effect (30.3 µM, […]): 94.59%

SMILES: CC(CCc1ccccc1)NC(=O)CNCCCN(C)C.O=C(O)C(=O)O (stereo not given)
- Percent Effect (30.3 µM, […]): -24.91%

SMILES: CN(C)CCNCCC(Cc1ccccc1)C1CCOC(C)(C)C1.O=C(O)C(=O)O (stereo not given)
- Percent Effect (30.3 µM, […]): 11.95%

SMILES: CCN(CC)CCNCC1CCOC(C)(C)C1 (stereo not given)
- Percent Effect (30.3 µM, […]): 12.8%

SMILES: CN(C)CCCNCC1CCOC(C)(C)C1 (stereo not given)
- Percent Effect (30.3 µM, […]): 10.54%
